Measured values published in PubChem BioAssay AID1159580 (chemical genetic matrix, 2015).
The campaign covered roughly 5,500 compounds. About 2,000 (36%) were called active. Roughly 18% stayed inconclusive and do not appear here. The list shows a part of the results. A number with no mark means an inactive call. No stated cut-off is given here; in the data, active means normalized growth mostly below about 0.91 (no sharp cut-off); inconclusive means no clear call, values can overlap the other calls; inactive means mostly above about 0.92.

Test: chemical genetic growth profiling, strain panel (AID 1159580);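 further: tested at 20 µM; growth read once vehicle control cultures reached saturation at 30 °C; 1 = growth at the plate median or of vehicle wells; lower values mean less growth of the strain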
Conditions: growth OD

CSc1nc(NC(C)C)nc(NC(C)C)n1
normalized growth (S. cerevisiae deletion strains, locus YJR075W, strain HOC1, active compounds read low): 1.02
normalized growth (S. cerevisiae deletion strains, locus YKL009W, strain mrt4, active compounds read low): 1.03
normalized growth (S. cerevisiae deletion strains, locus YKL068W, active compounds read low): 1
normalized growth (S. cerevisiae deletion strains, locus YKL085W, strain MDH1 (second series), active compounds read low): 1.01
normalized growth (S. cerevisiae deletion strains, locus YKL085W, strain MDH1, active compounds read low): 1.01
normalized growth (S. cerevisiae deletion strains, locus YKL160W, strain elf1, active compounds read low): 0.979
normalized growth (S. cerevisiae deletion strains, locus YKL190W, strain CNB1, active compounds read low): 1.02
normalized growth (S. cerevisiae deletion strains, locus YKR001C, strain vps1, active compounds read low): 1.03
normalized growth (S. cerevisiae deletion strains, locus YKR026C, strain gcn3, active compounds read low): 0.973
normalized growth (S. cerevisiae deletion strains, locus YKR091W, strain srl3, active compounds read low): 0.973
normalized growth (S. cerevisiae deletion strains, locus YLL001W, strain dnm1, active compounds read low): 0.979
normalized growth (S. cerevisiae deletion strains, locus YLL026W, active compounds read low): 0.975
normalized growth (S. cerevisiae deletion strains, locus YLL041C, strain sdh2, active compounds read low): 0.983
normalized growth (S. cerevisiae deletion strains, locus YLR027C, strain aat2, active compounds read low): 0.967
normalized growth (S. cerevisiae deletion strains, locus YLR039C, strain RIC1, active compounds read low): 0.987
normalized growth (S. cerevisiae deletion strains, locus YLR058C, strain SHM2, active compounds read low): 1.01
normalized growth (S. cerevisiae deletion strains, locus YLR102C, strain apc9, active compounds read low): 1
normalized growth (S. cerevisiae deletion strains, locus YLR113W, strain HOG1, active compounds read low): 0.993
normalized growth (S. cerevisiae deletion strains, locus YLR221C, strain rsa3, active compounds read low): 0.971
normalized growth (S. cerevisiae deletion strains, locus YLR258W, strain gsy2, active compounds read low): 0.964
normalized growth (S. cerevisiae deletion strains, locus YLR262C, strain YPT6 (second series), active compounds read low): 0.856 (active)
normalized growth (S. cerevisiae deletion strains, locus YLR262C, strain YPT6, active compounds read low): 1.03
normalized growth (S. cerevisiae deletion strains, locus YLR268W, strain sec22, active compounds read low): 1.01
normalized growth (S. cerevisiae deletion strains, locus YLR320W, strain mms22, active compounds read low): 0.961
normalized growth (S. cerevisiae deletion strains, locus YLR330W, strain CHS5, active compounds read low): 1.01
normalized growth (S. cerevisiae deletion strains, locus YLR342W, strain FKS1 (second series), active compounds read low): 0.974
normalized growth (S. cerevisiae deletion strains, locus YLR342W, strain FKS1, active compounds read low): 0.958
normalized growth (S. cerevisiae deletion strains, locus YLR357W, strain rsc2, active compounds read low): 0.923
normalized growth (S. cerevisiae deletion strains, locus YLR370C, strain arc18, active compounds read low): 0.969
normalized growth (S. cerevisiae deletion strains, locus YLR371W, strain rom2, active compounds read low): 0.999
normalized growth (S. cerevisiae deletion strains, locus YLR384C, strain iki3, active compounds read low): 0.972
normalized growth (S. cerevisiae deletion strains, locus YLR418C, strain cdc73, active compounds read low): 1.04
normalized growth (S. cerevisiae deletion strains, locus YML016C, strain PPZ1, active compounds read low): 0.989
normalized growth (S. cerevisiae deletion strains, locus YML032C, strain rad52, active compounds read low): 1.03
normalized growth (S. cerevisiae deletion strains, locus YML120C, strain ndi1, active compounds read low): 0.966
normalized growth (S. cerevisiae deletion strains, locus YML124C, strain tub3, active compounds read low): 1.02
normalized growth (S. cerevisiae deletion strains, locus YMR058W, strain fet3, active compounds read low): 0.97
normalized growth (S. cerevisiae deletion strains, locus YMR078C, strain ctf18, active compounds read low): 1.02
normalized growth (S. cerevisiae deletion strains, locus YMR125W, strain sto1, active compounds read low): 0.958
normalized growth (S. cerevisiae deletion strains, locus YMR129W, active compounds read low): 0.973
normalized growth (S. cerevisiae deletion strains, locus YMR205C, strain PFK2, active compounds read low): 0.944
normalized growth (S. cerevisiae deletion strains, locus YMR223W, strain ubp8, active compounds read low): 1.01
normalized growth (S. cerevisiae deletion strains, locus YMR231W, strain pep5, active compounds read low): 0.973
normalized growth (S. cerevisiae deletion strains, locus YMR263W, strain SAP30, active compounds read low): 1.02
normalized growth (S. cerevisiae deletion strains, locus YMR307W, strain GAS1, active compounds read low): 1.05
normalized growth (S. cerevisiae deletion strains, locus YNL067W, strain RPL9B, active compounds read low): 0.999
normalized growth (S. cerevisiae deletion strains, locus YNL071W, strain lat1, active compounds read low): 0.978
normalized growth (S. cerevisiae deletion strains, locus YNL128W, strain TEP1, active compounds read low): 1.01
normalized growth (S. cerevisiae deletion strains, locus YNL153C, strain GIM3, active compounds read low): 1
normalized growth (S. cerevisiae deletion strains, locus YNL183C, strain NPR1, active compounds read low): 0.969
normalized growth (S. cerevisiae deletion strains, locus YNL209W, strain ssb2, active compounds read low): 0.987
normalized growth (S. cerevisiae deletion strains, locus YNL233W, strain BNI4, active compounds read low): 1.02
normalized growth (S. cerevisiae deletion strains, locus YNL248C, strain rpa49, active compounds read low): 0.979
normalized growth (S. cerevisiae deletion strains, locus YNL250W, strain rad50, active compounds read low): 1.01
normalized growth (S. cerevisiae deletion strains, locus YNL271C, strain bni1, active compounds read low): 1.01
normalized growth (S. cerevisiae deletion strains, locus YNL298W, strain CLA4, active compounds read low): 1
normalized growth (S. cerevisiae deletion strains, locus YNL307C, strain MCK1, active compounds read low): 1.01
normalized growth (S. cerevisiae deletion strains, locus YNL322C, strain KRE1 (second series), active compounds read low): 0.962
normalized growth (S. cerevisiae deletion strains, locus YNL322C, strain KRE1, active compounds read low): 1.01
normalized growth (S. cerevisiae deletion strains, locus YNR049C, strain mso1, active compounds read low): 0.953
normalized growth (S. cerevisiae deletion strains, locus YNR052C, strain pop2, active compounds read low): 1.02
normalized growth (S. cerevisiae deletion strains, locus YOL006C, strain TOP1, active compounds read low): 1.02
normalized growth (S. cerevisiae deletion strains, locus YOL012C, strain htz1): 0.96
normalized growth (S. cerevisiae deletion strains, locus YOL147C, strain pex11, active compounds read low): 1.02
normalized growth (S. cerevisiae deletion strains, locus YOR001W, strain rrp6, active compounds read low): 0.98
normalized growth (S. cerevisiae deletion strains, locus YOR061W, strain CKA2, active compounds read low): 1
normalized growth (S. cerevisiae deletion strains, locus YOR069W, strain VPS5, active compounds read low): 1.01
normalized growth (S. cerevisiae deletion strains, locus YOR070C, strain gyp1, active compounds read low): 0.962
normalized growth (S. cerevisiae deletion strains, locus YOR080W, strain dia2, active compounds read low): 0.963
normalized growth (S. cerevisiae deletion strains, locus YOR083W, strain WHI5, active compounds read low): 0.969
normalized growth (S. cerevisiae deletion strains, locus YOR106W, strain vam3, active compounds read low): 0.956
normalized growth (S. cerevisiae deletion strains, locus YOR136W, strain idh2, active compounds read low): 1.03
normalized growth (S. cerevisiae deletion strains, locus YOR144C, strain elg1, active compounds read low): 1.01
normalized growth (S. cerevisiae deletion strains, locus YOR184W, strain ser1, active compounds read low): 1.03
normalized growth (S. cerevisiae deletion strains, locus YOR231W, strain MKK1, active compounds read low): 1.03
normalized growth (S. cerevisiae deletion strains, locus YOR265W, strain rbl2, active compounds read low): 0.962
normalized growth (S. cerevisiae deletion strains, locus YOR270C, strain vph1, active compounds read low): 0.934
normalized growth (S. cerevisiae deletion strains, locus YOR290C, strain snf2, active compounds read low): 0.95
normalized growth (S. cerevisiae deletion strains, locus YOR316C, strain cot1, active compounds read low): 1.01
normalized growth (S. cerevisiae deletion strains, locus YPL051W, strain arl3, active compounds read low): 0.963
normalized growth (S. cerevisiae deletion strains, locus YPL055C, strain LGE1, active compounds read low): 1.04
normalized growth (S. cerevisiae deletion strains, locus YPL078C, strain atp4, active compounds read low): 0.969
normalized growth (S. cerevisiae deletion strains, locus YPL106C, strain sse1, active compounds read low): 0.986
normalized growth (S. cerevisiae deletion strains, locus YPL240C, strain hsp82, active compounds read low): 0.966
normalized growth (S. cerevisiae deletion strains, locus YPL241C, strain CIN2, active compounds read low): 1.01
normalized growth (S. cerevisiae deletion strains, locus YPL256C, strain CLN2, active compounds read low): 1.04
normalized growth (S. cerevisiae deletion strains, locus YPR119W, strain clb2, active compounds read low): 1.02
normalized growth (S. cerevisiae deletion strains, locus YPR141C, strain kar3, active compounds read low): 1.02
normalized growth (S. cerevisiae deletion strains, locus YPR163C, strain tif3, active compounds read low): 1.02
normalized growth (S. cerevisiae deletion strains, locus YPR167C, strain met16, active compounds read low): 1.01
normalized growth (S. cerevisiae deletion strains, strain wtn01, active compounds read low): 1.01
normalized growth (S. cerevisiae strains, strain wild type, active compounds read low): 1.01
